# Data published in the supplement of paper PMC8728848.
# The entries come from a sample that favours the strongest signals as a whole.
# What was measured:
# Assay in all cases: glycan array binding signal (z-score within array); higher = stronger binding
# [1] = target: Fuc(a1-2)[Gal(a1-4)]Gal(b1-4)GlcNAc; conditions: glycan notation: IUPAC condensed, linker removed; mutation: E347A
# Procedure, shortened: (§1)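 The binding signal is a Z-score computed within each array and averaged over linkers. Arrays of the same protein sequence at different concentrations or buffers were also averaged together. Data originate from 3228 arrays in the Consortium for Functional Glycomics database, kept only where the protein sequence was available.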
# [2] = target: Fuc(a1-3)[GalNAc(b1-4)]GlcNAc; conditions: glycan notation: IUPAC condensed, linker removed; mutation: E347A
# Procedure, shortened: as §1
# Gal(a1-3)Gal(b1-4)GlcNAc = conditions: glycan notation: IUPAC condensed, linker removed; mutation: E347A
# Procedure, shortened: as §1
# Gal(a1-3)GalNAc = conditions: glycan notation: IUPAC condensed, linker removed; mutation: E347A
# Procedure, shortened: as §1
# Gal(a1-6)Glc = conditions: glycan notation: IUPAC condensed, linker removed; mutation: E347A
# Procedure, shortened: as §1
# Gal(b1-2)Gal = conditions: glycan notation: IUPAC condensed, linker removed; mutation: E347A
# Procedure, shortened: as §1
# [3] = target: Gal(b1-3)GlcNAc(b1-3)Gal(b1-4)GlcNAc; conditions: glycan notation: IUPAC condensed, linker removed; mutation: E347A
# Procedure, shortened: as §1
# [4] = target: Gal(b1-3)[GlcNAc(b1-6)]GalNAc; conditions: glycan notation: IUPAC condensed, linker removed; mutation: E347A
# Procedure, shortened: as §1
# [5] = target: Gal(b1-3)[Neu5Ac(a2-6)]GlcNAc(b1-6)Gal(b1-4)Glc; conditions: glycan notation: IUPAC condensed, linker removed; mutation: E347A
# Procedure, shortened: as §1
# [6] = target: Gal(b1-4)GlcNAc(a1-6)Gal(b1-4)GlcNAc; conditions: glycan notation: IUPAC condensed, linker removed; mutation: E347A
# Procedure, shortened: as §1
# [7] = target: Gal(b1-4)GlcNAc(b1-3)Gal(b1-4)GlcNAc; conditions: glycan notation: IUPAC condensed, linker removed; mutation: E347A
# Procedure, shortened: as §1
# [8] = target: Gal(b1-4)GlcNAc(b1-3)GalNAc; conditions: glycan notation: IUPAC condensed, linker removed
# Procedure, shortened: as §1
# [9] = target: Gal(b1-4)GlcNAc(b1-6)Gal(b1-4)GlcNAc; conditions: glycan notation: IUPAC condensed, linker removed; mutation: E347A
# Procedure, shortened: as §1
# GlcNAc(b1-3)Gal = conditions: glycan notation: IUPAC condensed, linker removed; mutation: E347A
# Procedure, shortened: as §1
# GlcNAc3Prop(b1-4)GlcNAc = conditions: glycan notation: IUPAC condensed, linker removed; mutation: E347A
# Procedure, shortened: as §1
# Man(a1-2)Man(a1-3)Man = conditions: glycan notation: IUPAC condensed, linker removed; mutation: E347A
# Procedure, shortened: as §1
# [10] = target: Man(a1-2)Man(a1-3)[Man(a1-2)Man(a1-6)]Man; conditions: glycan notation: IUPAC condensed, linker removed; mutation: E347A
# Procedure, shortened: as §1
# [11] = target: Man(a1-2)Man(a1-3)[Man(a1-2)Man(a1-6)]Man(a1-6)[Man(a1-2)Man(a1-2)Man(a1-3)]Man; conditions: glycan notation: IUPAC condensed, linker removed; mutation: E347A
# Procedure, shortened: as §1
# [12] = target: Man(a1-2)Man(a1-3)[Man(a1-6)]Man(a1-6)[Man(a1-2)Man(a1-3)]Man(b1-4)GlcNAc(b1-4)GlcNAc; conditions: glycan notation: IUPAC condensed, linker removed; mutation: E347A
# Procedure, shortened: as §1
# [13] = target: Man(a1-2)Man(a1-6)[Man(a1-3)]Man(a1-6)[Man(a1-2)Man(a1-2)Man(a1-3)]Man; conditions: glycan notation: IUPAC condensed, linker removed; mutation: E347A
# Procedure, shortened: as §1
# [14] = target: Man(a1-3)[Man(a1-6)]Man(a1-6)[Man(a1-2)Man(a1-3)]Man(b1-4)GlcNAc(b1-4)GlcNAc; conditions: glycan notation: IUPAC condensed, linker removed; mutation: E347A
# Procedure, shortened: as §1
# [15] = target: Man(a1-3)[Man(a1-6)]Man(a1-6)[Man(a1-3)]Man(b1-4)GlcNAc(b1-4)GlcNAc; conditions: glycan notation: IUPAC condensed, linker removed; mutation: E347A
# Procedure, shortened: as §1
# [16] = target: Neu5Ac(a2-3)Gal(b1-3)GlcNAc; conditions: glycan notation: IUPAC condensed, linker removed; mutation: E347A
# Procedure, shortened: as §1
# [17] = target: Neu5Ac(a2-3)Gal6S(b1-4)[Fuc(a1-3)]GlcNAc; conditions: glycan notation: IUPAC condensed, linker removed; mutation: E347A
# Procedure, shortened: as §1
# [18] = target: Neu5Gc(a2-3)Gal(b1-3)GlcNAc; conditions: glycan notation: IUPAC condensed, linker removed; mutation: E347A
# Procedure, shortened: as §1
# [19] = target: Fuc(a1-2)[GalNAc(a1-3)]Gal(b1-4)Glc; conditions: glycan notation: IUPAC condensed, linker removed
# Procedure, shortened: as §1
# [20] = target: Gal(b1-3)GalNAc(b1-4)Gal(b1-4)Glc; conditions: glycan notation: IUPAC condensed, linker removed
# Procedure, shortened: as §1
# [21] = target: Gal(b1-4)GlcNAc(b1-3)Gal(b1-4)[Fuc(a1-3)]GlcNAc(b1-3)Gal(b1-4)[Fuc(a1-3)]GlcNAc; conditions: glycan notation: IUPAC condensed, linker removed
# Procedure, shortened: as §1
# Gal3S6S(b1-4)GlcNAc6S = conditions: glycan notation: IUPAC condensed, linker removed
# Procedure, shortened: as §1
# Glc(a1-4)Glc = conditions: glycan notation: IUPAC condensed, linker removed
# Procedure, shortened: as §1
# GlcNAc(b1-3)GalNAc = conditions: glycan notation: IUPAC condensed, linker removed
# Procedure, shortened: as §1
# [22] = target: GlcNAc(b1-3)[GlcNAc(b1-6)]GalNAc; conditions: glycan notation: IUPAC condensed, linker removed
# Procedure, shortened: as §1
# [23] = target: GlcNAc(b1-4)[GlcNAc(b1-6)]GalNAc; conditions: glycan notation: IUPAC condensed, linker removed
# Procedure, shortened: as §1
# [24] = target: Neu5Ac(a2-3)Gal(b1-3)[Fuc(a1-4)]GlcNAc; conditions: glycan notation: IUPAC condensed, linker removed
# Procedure, shortened: as §1
# [25] = target: Neu5Ac(a2-3)Gal(b1-4)GlcNAc; conditions: glycan notation: IUPAC condensed, linker removed
# Procedure, shortened: as §1
# [26] = target: Neu5Ac(a2-3)Gal(b1-4)GlcNAc(b1-3)Gal(b1-4)GlcNAc(b1-3)Gal(b1-4)GlcNAc; conditions: glycan notation: IUPAC condensed, linker removed
# Procedure, shortened: as §1
# [27] = target: Neu5Ac(a2-3)Gal(b1-4)[Fuc(a1-3)]GlcNAc6S; conditions: glycan notation: IUPAC condensed, linker removed
# Procedure, shortened: as §1
# [28] = target: Neu5Ac9Ac(a2-6)Gal(b1-4)GlcNAc; conditions: glycan notation: IUPAC condensed, linker removed
# Procedure, shortened: as §1
# [29] = target: Neu5Gc(a2-6)Gal(b1-4)GlcNAc; conditions: glycan notation: IUPAC condensed, linker removed
# Procedure, shortened: as §1
# [30] = target: Neu5Ac(a2-6)GlcNAc(b1-4)GlcNAc(b1-4)GlcNAc; conditions: glycan notation: IUPAC condensed, linker removed
# Procedure, shortened: as §1
# Neu5Ac(a2-8)Neu5Ac = conditions: glycan notation: IUPAC condensed, linker removed
# Procedure, shortened: as §1
binder,measurement,setting,value
Surfactant Protein D (Human); Neck + Carbohydrate Recognition Domain (NCRD) (Homo sapiens) (protein) MLLFLLSALVLLTQPLGYLEAEMKTYSHRTMPSACTLVMCSSVESGLPGRDRDGREGPRGEKGDPGLPGAAGQAGMPGQAGPVGPKGDNGSVGEPGPKGDTGPSGPPGPPGVPGPAGREGALGKQGNIGPQGKPGPKGEAGPKGEVGAPGMQGSAGARGLAGPKGERGVPGERGVPGNTGAAGSAGAMGPQGSPGARGPPGLKGDKGIPGDKGAKGESGLPDVASLRQQVEALQGQVQHLQAAFSQYKKVELFPNGQSVGEKIFKTAQFVKPFTEAQLLCTQAGGQLASPRSAAENAALQQLVVAKNEAAFLSMTDSKTEGKFTYPTGESLVYSNWAPGEPNDDGGSADCVEIFTNGKWNDRACGAKRLVVCEF,glycan array binding signal (z-score),[1],-0.321
same,glycan array binding signal (z-score),[2],-0.435
same,glycan array binding signal (z-score),Gal(a1-3)Gal(b1-4)GlcNAc,-0.244
same,glycan array binding signal (z-score),Gal(a1-3)GalNAc,-0.384
same,glycan array binding signal (z-score),Gal(a1-6)Glc,-0.408
same,glycan array binding signal (z-score),Gal(b1-2)Gal,-0.48
same,glycan array binding signal (z-score),[3],-0.211
same,glycan array binding signal (z-score),[4],-0.15
same,glycan array binding signal (z-score),[5],-0.424
same,glycan array binding signal (z-score),[6],-0.244
same,glycan array binding signal (z-score),[7],0.532
same,glycan array binding signal (z-score),[8]; mutation: E347A,-0.384
same,glycan array binding signal (z-score),[9],-0.317
same,glycan array binding signal (z-score),GlcNAc(b1-3)Gal,-0.071
same,glycan array binding signal (z-score),GlcNAc3Prop(b1-4)GlcNAc,-0.18
same,glycan array binding signal (z-score),Man(a1-2)Man(a1-3)Man,1.58
same,glycan array binding signal (z-score),[10],6.34
same,glycan array binding signal (z-score),[11],-0.461
same,glycan array binding signal (z-score),[12],10.1
same,glycan array binding signal (z-score),[13],5.19
same,glycan array binding signal (z-score),[14],10.2
same,glycan array binding signal (z-score),[15],0.008
same,glycan array binding signal (z-score),[16],-0.335
same,glycan array binding signal (z-score),[17],-0.255
same,glycan array binding signal (z-score),[18],0
CLL-1 (Homo sapiens) (protein) MWIDFFTYSSMSEEVTYADLQFQNSSEMEKIPEIGKFGEKAPPAPSHVWRPAALFLTLLCLLLLIGLGVLASMFHVTLKIEMKKMNKLQNISEELQRNISLQLMSNMNISNKIRNLSTTLQTIATKLCRELYSKEQEHKCKPCPRRWIWHKDSCYFLSDDVQTWQESKMACAAQNASLLKINNKNALEFIKSQSRSYDYWLGLSPEEDSTRGMRVDNIINSSAWVIRNAPDLNNMYCGYINRLYVQYYHCTYKKRMICEKMANPVQLGSTYFREA,glycan array binding signal (z-score),[19],-0.065
same,glycan array binding signal (z-score),[20],-0.279
same,glycan array binding signal (z-score),[21],-0.107
same,glycan array binding signal (z-score),[8],-0.238
same,glycan array binding signal (z-score),Gal3S6S(b1-4)GlcNAc6S,3.91
same,glycan array binding signal (z-score),Glc(a1-4)Glc,1
same,glycan array binding signal (z-score),GlcNAc(b1-3)GalNAc,-0.228
same,glycan array binding signal (z-score),[22],-0.19
same,glycan array binding signal (z-score),[23],-0.247
same,glycan array binding signal (z-score),[24],1.22
same,glycan array binding signal (z-score),[25],-0.14
same,glycan array binding signal (z-score),[26],2.45
same,glycan array binding signal (z-score),[27],-0.15
same,glycan array binding signal (z-score),[28],-0.216
same,glycan array binding signal (z-score),[29],-0.231
"ASAL (Allium sativum), P83886 (protein) MGRTTSSPKAMMRIATVAAILTILASTCMARNVLTNGEGLYAGQSLDVEQYKFIMQDDCNLVLYEYSTPIWASNTGVTGKNGCRAVMQRDGNFVVYDVNGRPVWASNSVRGNGNYILVLQKDRNVVIYGSDIWSTGTYRRSVGGAVVMAMNGTVDGGSVIGPVVVNQNVTAAIRKVGTGAA",glycan array binding signal (z-score),[30],-0.29
same,glycan array binding signal (z-score),Neu5Ac(a2-8)Neu5Ac,-0.25
